Records with an inconclusive call do not appear. Values without a mark were called inactive. Active and inactive are the calls of the source. Calls come from the whole dose curve; as a rule, active = well fitted cell-killing curve with a large enough effect in the repeat runs; inconclusive = weak or mixed curves, or effect the other way; inactive = flat fitted curve, though single readings scatter.

Experiment [1] is described as follows: cAMP Responsive Elements (CRE) small molecule antagonists, cell-based qHTS assay: qHTS cell viability counter screen (AID 2060913). Note: nearly all actives have a fitted effect of over 40% in size. In short, it runs like this:
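Steps: cells plated and held 18 hrs at 37 C/5% CO2; compounds and NKH477 (0.25 uM final) added; 3 hrs incubation; reporter substrate read; CellTiter-Glo added to measure cytotoxicity by luminescence.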

Experiment [2] in a line: cAMP Responsive Elements (CRE) small molecule agonists, cell-based qHTS assay: qHTS cell viability counter screen (AID 2060914). Note: nearly all actives have a fitted effect of over 50% in size. In short, it runs like this:
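Luminescence read-out (CellTiter-Glo, 30 min RT) of ATP-based viability in CRE-bla HEK 293T cells, run in the same wells as the β-lactamase reporter assay after 3 h compound treatment at 37 °C.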
On the technique in general: In qHTS, concentration-response curves come from the screen itself.
% is set by controls: 0 for no effect and ±100 for the full control effect.

On to `Clc1cccc(Cl)c1NC1=NCCN1`, for which the Potency result in experiment [1] and in experiment [2] was “inactive” each time.
For the molecule `CC(C)NCCCC1(C(N)=O)c2ccccc2-c2ccccc21`, the Potency entry in experiment [1] and in experiment [2] was “inactive” in each case.
As to `CCOC(=O)c1ccc(I)cc1`, the Potency entry in experiment [1] and in experiment [2] was “inactive” each time.
Take `O=[N+]([O-])c1ccc(Nc2ccc(Nc3ccccc3)c(S(=O)(=O)O)c2)c([N+](=O)[O-])c1`: the Potency result in experiment [1] and in experiment [2] was “inactive” in each case.
On to `CCOc1ccccc1O[C@H](c1ccccc1)[C@H]1CNCCO1`, for which the Potency entry in experiment [1] and in experiment [2] was “inactive” throughout.
For the molecule `Cc1cccc(C)c1OCC(C)N` (stereo not given), the Potency result in experiment [1] and in experiment [2] was “inactive” in each case.
With `CCOC(=O)COC(=O)c1ccccc1C(=O)OCC`, the Potency entry in experiment [1] and in experiment [2] was “inactive” in each case.
Take `CN(C1CCCCC1)S(=O)(=O)c1ccccc1N`: the Potency result in experiment [1] and in experiment [2] was “inactive” in each case.
For `c1ccsc1`, the Potency result in experiment [1] and in experiment [2] was “inactive” throughout.
As for `CCOc1cc(OCC)c(C(C)=O)cc1OCC`, the Potency entry in experiment [1] and in experiment [2] was “inactive” throughout.
`CCn1nc(C(=O)O)c(=O)c2cc3c(cc21)OCO3`: the Potency result in experiment [1] and in experiment [2] was “inactive” throughout.
With `Cc1cn([C@H]2C=C[C@@H](CO)O2)c(=O)[nH]c1=O`, the Potency entry in experiment [1] and in experiment [2] was “inactive” in each case.
In the case of `COC(=O)/C=C\C(=O)OC`, the Potency entry in experiment [1] and in experiment [2] was “inactive” throughout.
Consider `CCCc1ccc(O)c(OC)c1`, for which the Potency result in experiment [1] and in experiment [2] was “inactive” throughout.
Consider `Cc1cc(=O)[nH]c(=S)[nH]1`, for which the Potency result in experiment [1] and in experiment [2] was “inactive” in each case.
For the molecule `CCCCCCCCCCCCS(=O)(=O)Cl`, the viability change, negative = cytotoxic in experiment [1] is 11.7% [at 18.9 µM]. Further, the activity change, negative = cytotoxicity in experiment [2] is 8.81% [at 18.9 µM].
Consider `COC(=O)[C@H](Cc1ccccc1)NC(=O)[C@@H](N)CC(=O)O`, for which the Potency entry in experiment [1] and in experiment [2] was “inactive” in each case.
Take `CC1=NN(c2ccc(C(=O)O)cc2)C(=O)C1`: the Potency entry in experiment [1] and in experiment [2] was “inactive” in each case.
With `CN(C)c1ccc(C2(c3ccc(N(C)C)cc3)OC(=O)c3cc(N(C)C)ccc32)cc1`, the Potency entry in experiment [1] and in experiment [2] was “inactive” each time.
Regarding `CC(CN)CC(C)(C)CCN` (stereo not given), the Potency result in experiment [1] and in experiment [2] was “inactive” throughout.
Turning to `Cc1ccc(NC(=O)c2ccc(CN3CCN(C)CC3)cc2)cc1Nc1nccc(-c2cccnc2)n1`, the Potency entry in experiment [1] and in experiment [2] was “inactive” throughout.
Turning to `N[C@H]1C(O)O[C@H](CO)[C@@H](O)[C@@H]1O` (stereo not given in full), the Potency result in experiment [1] and in experiment [2] was “inactive” in each case.
`CCCCOc1ccc(C(=O)CCN2CCCCC2)cc1`: the Potency result in experiment [1] and in experiment [2] was “inactive” each time.
As to `CC1(C)S[C@@H]2[C@H](NC(=O)COc3ccccc3)C(=O)N2[C@H]1C(=O)O`, the Potency entry in experiment [1] and in experiment [2] was “inactive” throughout.
For the molecule `CN=C(NC#N)NCCSCc1nc[nH]c1C`, the Potency entry in experiment [1] and in experiment [2] was “inactive” in each case.
Consider `O=C(O)c1cccc([N+](=O)[O-])c1`, for which the Potency result in experiment [1] and in experiment [2] was “inactive” in each case.
On to `CCOC(=O)CN1CCCC1=O`, for which the Potency entry in experiment [1] and in experiment [2] was “inactive” each time.
Regarding `CC(=O)[C@H]1CC[C@H]2[C@@H]3C=CC4=CC(=O)CC[C@@]4(C)[C@@H]3CC[C@]12C`, the Potency result in experiment [1] and in experiment [2] was “inactive” each time.
On to `Nc1c(NC/C=C\COc2cc(CN3CCCCC3)ccn2)c(=O)c1=O`, for which the viability change, negative = cytotoxic in experiment [1] is -0.847% [at 18.9 µM]. Also, the activity change, negative = cytotoxicity in experiment [2] is 0.246% [at 18.9 µM].
Turning to `OCC1CC=CCC1` (stereo not given), the Potency result in experiment [1] and in experiment [2] was “inactive” in each case.
`COc1cc(NS(=O)(=O)c2ccc(N)cc2)ncn1`: the Potency entry in experiment [1] and in experiment [2] was “inactive” each time.
Take `O=C=NCC1CCCC(CN=C=O)C1` (stereo not given): the Potency result in experiment [1] and in experiment [2] was “inactive” each time.
`O=c1oc2cc(O)ccc2c2oc3cc(O)ccc3c12`: the Potency entry in experiment [1] and in experiment [2] was “inactive” throughout.
Turning to `CCC(=O)c1c(O)cc(O)cc1O`, the Potency result in experiment [1] and in experiment [2] was “inactive” throughout.
Consider `O=C(CCCCCCCCc1cccnc1)N1CCC(C=C(c2ccccc2)c2ccccc2)CC1`, for which the Potency result in experiment [1] and in experiment [2] was “inactive” each time.
On to `CC(=O)/C=C/C1C(C)=CCCC1(C)C` (stereo not given), for which the Potency result in experiment [1] and in experiment [2] was “inactive” each time.
`CCC(=O)OCc1ccc(OC)cc1`: the Potency result in experiment [1] and in experiment [2] was “inactive” throughout.
`CC(=O)SC[C@@H](C)C(=O)N1CCC[C@H]1C(=O)N[C@@H](Cc1ccccc1)C(=O)O`: the Potency result in experiment [1] and in experiment [2] was “inactive” each time.
In the case of `CCOC(=O)C(C)Oc1ccc(Oc2cnc3cc(Cl)ccc3n2)cc1` (stereo not given), the Potency entry in experiment [1] and in experiment [2] was “inactive” throughout.
On to `Cc1occc1C(=O)Nc1ccc(C(=O)N2CCC(F)(F)/C(=C\C(=O)N3CCC(N4CCCCC4)CC3)c3ccccc32)cc1`, for which the Potency result in experiment [1] and in experiment [2] was “inactive” in each case.
With `COC(=O)c1ccc(C)cc1C1=NC(C)(C(C)C)C(=O)N1` (stereo not given), the Potency result in experiment [1] and in experiment [2] was “inactive” each time.
Turning to `COc1ccc(N)c(C)c1`, the Potency result in experiment [1] and in experiment [2] was “inactive” each time.
Take `Cc1occc(=O)c1O`: the Potency entry in experiment [1] and in experiment [2] was “inactive” in each case.
Turning to `O=C(O)CO`, the Potency entry in experiment [1] and in experiment [2] was “inactive” each time.
As to `O=C(O)Cc1ccc(-c2ccccc2)cc1`, the Potency entry in experiment [1] and in experiment [2] was “inactive” throughout.
Take `COc1ccc(C2C(=O)c3ccccc3C2=O)cc1`: the Potency result in experiment [1] and in experiment [2] was “inactive” throughout.
As to `O=C1N=C(O)CN1/N=C/c1ccc(-c2ccc([N+](=O)[O-])cc2)o1`, the Potency result in experiment [1] and in experiment [2] was “inactive” in each case.
For `COc1cc(S(N)(=O)=O)cc(C(=O)O)c1OC`, the Potency entry in experiment [1] and in experiment [2] was “inactive” in each case.
Take `COC(C)COC(C)COC(C)CO` (stereo not given): the Potency entry in experiment [1] and in experiment [2] was “inactive” in each case.
With `NS(=O)(=O)O`, the Potency entry in experiment [1] and in experiment [2] was “inactive” in each case.
Regarding `CCCCNc1ccc(C(=O)OCCN(C)C)cc1`, the Potency entry in experiment [1] and in experiment [2] was “inactive” throughout.
For `C=CCCC=C`, the Potency result in experiment [1] and in experiment [2] was “inactive” throughout.
Turning to `Cc1ccc(-n2nc(C(C)(C)C)cc2NC(=O)Nc2ccc(OCCN3CCOCC3)c3ccccc23)cc1`, the Potency entry in experiment [1] and in experiment [2] was “inactive” each time.
In the case of `FC(F)(F)c1cccc(Cl)c1`, the Potency result in experiment [1] and in experiment [2] was “inactive” in each case.
Consider `Clc1cc(Cl)c(Cl)nc1Cl`, for which the Potency result in experiment [1] and in experiment [2] was “inactive” throughout.
Turning to `O=C1c2ccccc2C(=O)C1c1ccc(Br)cc1`, the Potency result in experiment [1] and in experiment [2] was “inactive” each time.
For the molecule `CC(C)CCCC(=O)O`, the Potency result in experiment [1] and in experiment [2] was “inactive” throughout.
As for `CC/C=C\CCOC(C)OCC` (stereo not given), the Potency entry in experiment [1] and in experiment [2] was “inactive” throughout.
For `CCOCCOCCOC(C)=O`, the Potency result in experiment [1] and in experiment [2] was “inactive” each time.
With `Nc1nccs1`, the Potency result in experiment [1] and in experiment [2] was “inactive” throughout.

The values are drawn from PubChem BioAssay (Tox21).
